Assay outcomes deposited in PubChem BioAssay by National Center for Advancing Translational Sciences (NCATS).
Compounds with a hit are over-represented: about 6.1% of the library has one in this group of screens.
D1 ag: agonists of human D1 dopamine receptor. P21728. HEK293 T-REx D1 cells, calcium flux, agonist mode. activation, % at 2 µM. 360,000 tested, 1% active; in the data active = activation above about 30%; note: 0% is about no effect
Target sequence (P21728 whole entry, looked up): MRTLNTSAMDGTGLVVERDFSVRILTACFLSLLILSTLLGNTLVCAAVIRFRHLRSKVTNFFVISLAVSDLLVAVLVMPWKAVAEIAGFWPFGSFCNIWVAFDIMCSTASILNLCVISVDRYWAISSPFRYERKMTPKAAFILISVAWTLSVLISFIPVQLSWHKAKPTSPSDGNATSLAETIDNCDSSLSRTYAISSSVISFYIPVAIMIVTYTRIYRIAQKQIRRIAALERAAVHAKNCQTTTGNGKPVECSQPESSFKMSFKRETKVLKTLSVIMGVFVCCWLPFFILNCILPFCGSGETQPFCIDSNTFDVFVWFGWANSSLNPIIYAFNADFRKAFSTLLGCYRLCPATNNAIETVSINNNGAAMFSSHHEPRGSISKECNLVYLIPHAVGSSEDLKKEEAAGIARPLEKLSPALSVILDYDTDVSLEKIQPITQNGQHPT
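Inducible HEK293 T-REx D1 cells, force-coupled to calcium signalling, were plated at 4000 cells/well with tetracycline and held overnight at 30 C. After no-wash calcium dye loading, compound-evoked calcium rise over 180 s flagged agonists.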
D1 antag: blocks dopamine activation of the human D1 receptor; 360,000 tested, 3.2% active; P21728; activity change, negative = inhibition, % at 10 µM; HEK293 TREx D1 cells, calcium flux, dopamine EC80; hits give low values; in the data active = activity change below about -30%; note: % is set by controls: 0 for no effect and ±100 for the full control effect
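After overnight tetracycline induction at 30 C, force-coupled D1 HEK293 cells took up a no-wash calcium dye at room temperature. Compounds were added and monitored 180 s, and the response to EC80 dopamine was then recorded.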
D1 potentiator: human D1 dopamine receptor positive modulation; HEK293 TREx D1 cells, calcium flux, dopamine EC20 potentiation; AID 504651; 360,000 tested, 0.036% active; potentiation, % at 10 µM; in the data active = potentiation above about 30%; note: 0% is about no effect
DRD3 antagonist: antagonists of human D3 dopamine receptor; 360,000 tested, 2.5% active; D3R cells, DiscoveRx beta-arrestin luminescence, antagonist mode; hits give low values; max response, negative = inhibition, %; P35462; in the data active = max response below about -50%; inconclusive = no clear call, values can overlap the other calls; note: % is set by controls: 0 for no effect and ±100 for the full control effect
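Cells expressing the human receptor were seeded at 1500 cells/well, incubated overnight at 37 degrees C in 5% CO2, then exposed to library compounds with dopamine controls for 90 minutes at 37 degrees C before luminescent detection.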
D3 ag: agonists of human D3 dopamine receptor | P35462 | D3R DiscoveRx beta-arrestin cells, luminescence, 90 min | max activation, % | 410,000 tested, 0.58% active; in the data active = max activation above about 30%; note: 0% is about no effect
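Cells at 1500/well, incubated overnight, then treated with pinned compounds (dopamine as control) for 90 min at 37 degrees C. DiscoveRx reagent added for 30 - 60 minutes at room temperature; luminescence read.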
Starred values were filed as active, the others as inactive.

Screening CCc1ccc(CN(C)C(=O)c2cc(COc3ccc(-n4cncn4)cc3)on2)cc1 returned D1 ag 12.0, D1 antag 3.4, D1 potentiator -7.7, DRD3 antagonist 22.4 and D3 ag -3.3.
For CSc1nc(NC(C)(C)C)nc(Oc2ccc(=O)n(C)n2)n1 the results were D1 ag 2.0, D1 antag -34.2*, D1 potentiator -6.6, DRD3 antagonist -3.5 and D3 ag -2.9.
Screening CN(C)S(=O)(=O)N(CC(=O)N1CCOCC1)c1ccccc1 returned D1 ag 0.4, D1 antag 2.5, D1 potentiator -6.6, DRD3 antagonist -52.3* and D3 ag -7.3.
For N#Cc1ccccc1COC(=O)c1ccc(Br)o1 the results were D1 ag 2.6, D1 antag 0.1, D1 potentiator 0.2, DRD3 antagonist -23.9 and D3 ag -7.6.
CC(=O)N1CCN(c2ccc(NC(=O)c3ccco3)cc2Cl)CC1 was read as D1 ag 3.6, D1 antag -9.8, D1 potentiator -2.5, DRD3 antagonist -7.8 and D3 ag 0.8.
For CC(=O)c1cccc(NS(=O)(=O)c2cc3c(cc2C)NC(=O)CO3)c1 the results were D1 ag 3.2, D1 antag -22.3, D1 potentiator 0.7, DRD3 antagonist 4.8 and D3 ag 3.1.
Cc1ccc(S(=O)(=O)N2CCOCC2)cc1C(=O)NC(=S)N1CC(C)OC(C)C1 (centres undefined) was read as D1 ag 0.0, D1 antag -35.1*, D1 potentiator 0.2, DRD3 antagonist -5.2 and D3 ag 5.9.
Screening CO/N=C(\C(=O)N[C@@H]1C(=O)N2C(C(=O)O)=C(CSc3cnns3)CS[C@H]12)c1csc(N)n1 returned D3 ag 0.1.
CS(=O)(=O)c1ccc(S(=O)CC(=O)OCc2ccccc2)c([N+](=O)[O-])c1 (centres undefined) was read as D1 ag 4.7, D1 antag -2.9, D1 potentiator 1.6, DRD3 antagonist -90.2* and D3 ag -29.2.
For COc1ccc(C(=O)NNC(=O)CSc2nnc(COc3ccccc3)n2C)cc1 the results were D1 ag 2.1, D1 antag 4.2, D1 potentiator -1.1, DRD3 antagonist 2.7 and D3 ag 2.4.
Screening Cc1ccc2onc(CNC(=O)NCc3ccccc3)c2c1 returned D1 ag 0.8, D1 antag -5.8, D1 potentiator -2.6 and D3 ag 7.2.
CCCOc1ccc(OCCOCCNCc2ccccc2)cc1 was read as D1 ag 18.7, D1 antag -16.8, D1 potentiator -0.2, DRD3 antagonist -12.6 and D3 ag -5.3.
For CN1CCC(Oc2ccccc2Sc2ccc(C(F)(F)F)cc2)CC1 the results were D1 ag 52.4*, D1 antag -58.3*, D1 potentiator -6.3, DRD3 antagonist -11.3 and D3 ag -14.5.
`CCN(CC)c1ccc(/C=C(/C#N)C(=O)NCc2ccccc2)o1` gave D1 ag 152.0*, D1 antag -6.0, D1 potentiator -0.5, DRD3 antagonist -28.1 and D3 ag -26.4.
`CCOc1ccc(CNC(=O)c2ccc(Sc3ccc(C)cc3)c(NC(C)=O)c2)cc1` gave D1 ag 3.6, D1 antag -14.0, D1 potentiator 6.3, DRD3 antagonist -4.0 and D3 ag 3.8.
`CCOC(=O)c1sc(NC(=O)Nc2ccccc2Cl)cc1C` gave D1 ag 14.5, D1 antag -38.7*, D1 potentiator -6.5, DRD3 antagonist 6.4 and D3 ag -30.1.
`C#CCOCCOCCOCCNc1nc(N2CCN(C(=O)[C@H](Cc3ccc(O)cc3)n3cc(CCO)nn3)CC2)nc(N2CCN(C(=O)[C@H](Cc3ccc(O)cc3)n3cc(CCO)nn3)CC2)n1` gave D1 ag -2.6, D1 antag -10.1 and D1 potentiator -3.8.
For COC(=O)Nc1ccc(SCC(=O)c2ccc(Cl)cc2)cc1 the results were D1 ag 1.9, D1 antag -31.7*, D1 potentiator 2.1, DRD3 antagonist -1.6 and D3 ag -4.9.
`O=[N+]([O-])c1ccc(NCCNc2ccc(Cl)nn2)cc1` gave D1 ag -0.4, D1 antag -11.6, D1 potentiator -4.8, DRD3 antagonist -73.8* and D3 ag -2.9.
For CC(C)(C)c1ccc(C(=O)NC(Cc2ccccc2)C(=O)O)cc1 (centres undefined) the results were D1 ag 1.3, D1 antag -0.3 and D1 potentiator 7.6.
`O=C(CCN1CCN(c2ccccc2F)CC1)c1ccc(Br)cc1` gave D1 ag 1.6, D1 antag -13.3, D1 potentiator -17.0, DRD3 antagonist inconclusive and D3 ag -15.6.
O=C(C#Cc1ccccc1)c1ccco1 was read as D1 ag -1.4, D1 antag -19.5, D1 potentiator 5.0, DRD3 antagonist -99.6* and D3 ag -27.1.
CCN1CCc2c(sc(NC(=O)c3ccc(S(=O)(=O)N(CCOC)CCOC)cc3)c2C(N)=O)C1 was read as D1 ag -1.2, D1 antag -6.6, D1 potentiator 0.8 and D3 ag -8.3.
`CCOC(=O)C1(CCc2ccccc2)CCN(Cc2ccc(C(=O)OC)cc2)CC1` gave D1 ag 8.2, D1 antag 1.0, D1 potentiator 2.0, DRD3 antagonist -69.5* and D3 ag -20.0.
Screening CCc1n[nH]c(=S)n1/N=C/c1cc(OC)cc([N+](=O)[O-])c1O returned D1 ag 0.1, D1 antag -1.5, D1 potentiator 3.4, DRD3 antagonist -94.2* and D3 ag -27.2.
For CCn1c(SC2CCOC2=O)nnc1-c1ccc(Cl)cc1 (centres undefined) the results were D1 ag -0.7, D1 antag -7.6, D1 potentiator -3.1, DRD3 antagonist 0.3 and D3 ag 0.3.
`O=C(c1c(F)cccc1F)N1CCCC(c2nc(-c3ccc(Cl)cc3)no2)C1` (centres undefined) gave D1 ag 4.5, D1 antag -1.7, D1 potentiator -7.2, DRD3 antagonist 17.3 and D3 ag 15.0.
For CC(=O)c1cccc(NC(=O)c2oc(=O)c3ccccc3c2-c2ccccc2)c1 the results were D1 ag 5.3, D1 antag -43.4*, D1 potentiator -1.6 and D3 ag 4.2.
Screening CN(C)C=Nc1c(I)cc(I)c(CCC(=O)O)c1I returned D3 ag 2.5.
For Cc1ccc(C(=O)NNC(=O)CSc2nnc(-c3ccncc3)n2C)cc1 the results were D1 ag 0.7, D1 antag -5.0, D1 potentiator 4.4, DRD3 antagonist -75.4* and D3 ag -8.1.
Screening Cc1[nH]n(-c2ccccc2)c(=O)c1-c1ccccc1 returned D1 ag 2.0, D1 antag -5.6, D1 potentiator 2.8, DRD3 antagonist inconclusive and D3 ag 0.7.
